Several values for one entry are separate records, joined by “and”; a condition that tells them apart may be missing. Identical values can stand only once. Inconclusive results are not listed. Activity calls are given as the source filed them. Calls follow the shape of the dose curve; as a rule, active = well fitted inhibition curve with a large enough effect; inconclusive = small, poorly fitted or top-dose-only effect, or effect the other way; inactive = no such curve, though single readings can be large or run the other way.
What follows are molecules tested against Nuclear receptor ROR-gamma (Mus musculus) (UniProt P51450) (assay: Secondary confirmation assay for inhibitors of ROR gamma transcriptional activity). Details: Drosophila S2 Gal4-RORgamma UAS-luciferase reporter, 20 h; series mostly up to 92.2 µM.
Nuclear receptor ROR-gamma (Mus musculus), sequence (P51450 whole entry, looked up, the tested form may be a part): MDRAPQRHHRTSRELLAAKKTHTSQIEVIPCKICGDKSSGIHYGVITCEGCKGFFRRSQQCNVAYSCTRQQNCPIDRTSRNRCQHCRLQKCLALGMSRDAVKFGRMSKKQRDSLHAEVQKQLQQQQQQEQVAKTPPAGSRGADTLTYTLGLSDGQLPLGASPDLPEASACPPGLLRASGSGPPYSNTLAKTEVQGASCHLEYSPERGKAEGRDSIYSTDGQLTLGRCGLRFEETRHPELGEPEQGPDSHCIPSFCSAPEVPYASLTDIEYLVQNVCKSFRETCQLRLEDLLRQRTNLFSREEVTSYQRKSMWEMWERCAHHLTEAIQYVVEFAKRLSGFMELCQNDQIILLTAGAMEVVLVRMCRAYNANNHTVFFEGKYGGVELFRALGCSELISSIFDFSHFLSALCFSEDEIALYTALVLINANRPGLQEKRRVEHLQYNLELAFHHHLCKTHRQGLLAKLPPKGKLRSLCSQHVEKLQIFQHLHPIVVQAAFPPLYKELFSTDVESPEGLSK
Procedure, shortened: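 Luminescence read after 20 hr at ambient temperature, following 1 hr compound exposure and copper sulfate induction (700 uM final), in stably transfected Schneider cells carrying Gal4-ROR gamma fusion and UAS-driven firefly luciferase.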
With CCC1CCCN(C(=O)CC(c2ccc3c(c2)OCO3)c2c(O)cc(OC)cc2OC)C1 (centres undefined) the Potency was 3.23 µM (active).
With COc1cc(OC)c(C(CC(=O)N2CC(C)CC(C)C2)c2ccc3c(c2)OCO3)c(OCC#N)c1 (centres undefined) the Potency was 7.24 µM (active).
For CCn1cc(C(=O)O)c(=O)c2cnc(N3CCN(C(=S)NC(=O)c4ccccc4)CC3)nc21, the Potency was 11.5 µM (active).
For Cc1ccc(Sc2cncc3sc(C(N)=O)cc23)cc1, the Potency was 0.204 µM (active).
With COc1cc(O)c(C(CC(=O)N2CCCC(C)C2)c2ccc(C)cc2)c(OC)c1 (centres undefined) the Potency was 10.2 µM (active).
CCC1(CC)CCN(C(=O)CC(c2ccc3c(c2)OCO3)c2c(O)cc(OC)cc2OC)C1 (centres undefined) was tested, and the Potency was 22.9 µM (active).
COc1ccc(C(CC(=O)N2CCCC(C)C2)c2ccccc2)cc1 (centres undefined) was tested, and the Potency was “inactive”.
With CCOC(=O)Cn1c(CN2CCc3ccccc3C2)nc2c1c(=O)n(C)c(=O)n2C the Potency was 5.75 µM (active).
COc1ccc(-c2nnc(-c3ccc(N(C)C)cc3)o2)cc1 was tested, and the Potency was 1.29 µM (active).
For Cc1ccc(OCCCC(=O)Nc2nc3ccccc3[nH]2)cc1, the Potency was 7.24 µM (active).
For CC(C)(C)c1ccc([S+](=O)([O-])Nc2ccccc2C(O)(C(F)(F)F)C(F)(F)F)cc1, the Potency was 16.2 µM (active).
In the case of CCNC(=O)CCc1nc(-c2ccc(C(C)(C)C)cc2)no1, the Potency is reported as 0.512 µM (active).
With COc1cc(O)c(C(CC(=O)Nc2cccc3ccccc23)c2ccc3c(c2)OCO3)c(OC)c1 (centres undefined) the Potency was “inactive”.
COc1cc(O)c(C(CC(=O)N2CCCC(C(=O)N3CCCCC3)C2)c2ccc3c(c2)OCO3)c(OC)c1 (centres undefined) was tested, and the Potency was “inactive”.
For C=C1Nc2c(-c3ccc(F)cc3)cnn2C(N)=C1c1ccccc1, the Potency was 0.0911 µM (active).
CCOc1ccc(-c2cc(CCCC(=O)NCc3cccnc3)no2)cc1 was tested, and the Potency was 0.724 µM (active).
COc1ccc(CNC(=O)[C@@H](NC(=O)C2CCN(C(=O)[C@@H]3CCCN3C(=O)OC(C)(C)C)CC2)C(C)C)cc1 was tested, and the Potency was “inactive”.
For COc1ccc(OC)c(NC(=S)N(CCc2c(C)[nH]c3ccccc23)Cc2cccs2)c1, the Potency was 12.9 µM (active).
COc1cc(O)c(C(CC(=O)N2CCCC(C)C2)c2ccc3c(c2)OCO3)c(OC)c1 (centres undefined) was tested, and the Potency was 3.63 µM (active) and 3.23 µM (active).
With COc1ccc(C(=O)/C=C/c2ccc(OC)cc2OC)c(O)c1 the Potency was 0.575 µM (active).
In the case of CCOc1ncccc1C(=O)OCC(=O)Nc1ccc(-c2nc3ccc(C)cc3s2)cc1, the Potency is reported as 0.407 µM (active).
With Cc1cc(C)nc(-n2nc(C)cc2NC(=O)CNC(C)c2ccccc2)n1 (centres undefined) the Potency was 5.75 µM (active).
In the case of CC(C)(C)c1ccc(S(=O)(=O)Nc2ccc(C(O)(C(F)(F)F)C(F)(F)F)cc2)cc1, the Potency is reported as 20.4 µM (active).
For COc1cc(O)c(C(CC(=O)N2CCc3ccccc3C2)c2ccc3c(c2)OCO3)c(OC)c1 (centres undefined), the Potency was “inactive”.
COc1cc(O)c(C(CC(=O)N2CCCC(c3ccccc3)C2)c2ccc3c(c2)OCO3)c(OC)c1 (centres undefined) was tested, and the Potency was “inactive”.
For COc1cc(O)c(C(CC(=O)N2CCCC(C)C2)c2ccccc2C)c(OC)c1 (centres undefined), the Potency was 7.24 µM (active).
In the case of COc1cc(O)c(C(CC(=O)N2CCCC(C(C)C)C2)c2ccc3c(c2)OCO3)c(OC)c1 (centres undefined), the Potency is reported as 25.7 µM (active).
For COc1cc(O)c(C(CC(=O)N2CCOCC2)c2ccc3c(c2)OCO3)c(OC)c1 (centres undefined), the Potency was “inactive”.
For COc1ccc(C)c(O)c1C(CC(=O)N1CCCC(C)C1)c1ccc2c(c1)OCO2 (centres undefined), the Potency was 40.7 µM (active).
In the case of COCOc1cc(OC)cc(OC)c1C(CC(=O)N1CC(C)CC(C)C1)c1ccc2c(c1)OCO2 (centres undefined), the Potency is reported as 4.07 µM (active).
For COc1cc(O)c(C(CC(=O)N2CCCC(C)C2)c2ccc(OC)c(OC)c2)c(OC)c1 (centres undefined), the Potency was 9.11 µM (active).
In the case of O=C(/C=C/c1ccc(S(=O)(=O)N2CCOCC2)cc1)NC(=S)Nc1ccc(N2CCOCC2)cc1, the Potency is reported as 2.04 µM (active).
With COc1ccc(C(CC(=O)N2CCCC(C)C2)c2c(O)cc(OC)cc2OC)c(OC)c1 (centres undefined) the Potency was “inactive”.
COc1cc(O)c(C(CC(=O)N2CCCC(C)C2)c2cccc3ccccc23)c(OC)c1 (centres undefined) was tested, and the Potency was “inactive”.
